Inconclusive results are not listed. Entries that show only a call come without a potency. Active and inactive are the calls of the source. Calls come from the whole dose curve; as a rule, active = well fitted inhibition curve with a large enough effect; inconclusive = small, poorly fitted or top-dose-only effect; inactive = flat fitted curve, though single readings scatter.

The target in the experiment is Calcium and integrin-binding protein 1 (Homo sapiens) (UniProt Q99828). Description: Primary qHTS for Identification of Calcium Integrin Binding Protein 1 (CIB1) Competitor (AID 1508620).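 Note: GST tagged CIB1 binding a fluorescein labelled alphaIIb integrin peptide tracer; top concentration of the series differs between compounds.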 The note with it: CIB1-GST / FITC-alphaIIb peptide fluorescence polarization; series mostly up to 114 µM. The method, boiled down: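 CIB1-GST (1 uM final) and compound incubated 15 min at room temperature before adding FITC-alphaIIb peptide tracer (100 nM final). Competition for binding read by fluorescence polarization (ex 480, em 540) after another 15 min at room temperature.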
Chain of Calcium and integrin-binding protein 1 (Homo sapiens) (Q99828 whole entry, looked up): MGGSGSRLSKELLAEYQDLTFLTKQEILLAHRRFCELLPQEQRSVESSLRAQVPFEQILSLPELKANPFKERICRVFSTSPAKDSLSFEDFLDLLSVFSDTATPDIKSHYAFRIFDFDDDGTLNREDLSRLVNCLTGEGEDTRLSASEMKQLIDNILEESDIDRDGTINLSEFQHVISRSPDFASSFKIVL
Turning to `COc1ccc(N2Cc3cccc(C(=O)O)c3C2=O)cc1OC`, the Potency result was “inactive”. The same measure for `COc1cccc(C2c3c(ncn(-c4ccccn4)c3=N)Oc3ccc4ccccc4c32)c1` (stereo not given): “inactive”; for `Cc1cccc(Nc2nc(C#N)nc(NC3CCCC3)n2)c1`: “inactive”. The same measure for `COc1cccc(C2C(C#N)=C(NC(=O)NCc3ccccc3)Oc3ccc4ccccc4c32)c1` (stereo not given): “inactive”; for `c1cncc(-c2ccc(CNc3nc(N4CCOCC4)nc4ccccc34)cc2)c1`: “inactive”; for `Cc1cn([C@H]2C[C@H](N[S+](=O)([O-])Cc3cccc(Cl)c3)[C@@H](CO)O2)c(=O)[nH]c1=O`: “inactive”. With `CCC(C)(CCN1CCOCC1)N(Cc1cc2ccccc2n(C)c1=O)C(=O)C1CCCCC1` (stereo not given), the Potency entry was “inactive”. The entry for `COc1ccccc1C1N=C(Nc2nc3ccccc3o2)NC2=C1C(=O)CCC2` (stereo not given) is “inactive”. For the compound `CCOc1ccc(C(=O)Nc2ccc(-c3nc4ccccc4[nH]3)cc2)cc1`, the Potency result was “inactive”. `O=C(Nc1ccc(Cl)c(Cl)c1)Nc1nnc(-c2cccnc2)s1`: the Potency entry is “inactive”. The entry for `Cc1nc(-c2ccccc2)oc1-c1ccc2ncnc(NCCc3cnc[nH]3)c2c1` is “inactive”. Take `CN(C)c1ccccc1-c1csc(N2CCC(C(N)=O)CC2)n1`: the Potency entry is “inactive”. As to `O=c1c2ccccc2nc2sc(NCc3ccc(Sc4ccccc4)cc3)nn12`, the Potency entry is “inactive”.

For the compound `COc1ccc(-c2ccc(CNc3ccc(N4CCN(C(=O)OC(C)(C)C)CC4)cc3)o2)cc1`, the Potency entry is “inactive”.

For the compound `Cc1cccc(C(=O)NC2CCN(C#N)CC2)c1`, the Potency entry was “inactive”. The same measure for `COc1cccc(CNc2ccc(S(=O)(=O)Nc3cccs3)cc2)c1O`: “inactive”; for `CC(C)c1ccccc1-c1ncc(F)c(NCc2ccc(-n3ccnn3)cc2)n1`: “inactive”. Regarding `O=C1CCc2cc(S(=O)(=O)Nc3cccc(Oc4ccccc4)c3)ccc2N1`, the Potency entry was “inactive”. The entry for `Cc1ccnc(NC(=S)N2CCN(c3ccc4ccccc4n3)CC2)c1` is “inactive”; for `Cc1cnc(N2CCC(C(N)=O)CC2)nc1-c1cccc(N(C)C)c1` it is “inactive”; for `FC(F)(F)c1ccccc1-c1nc(NCc2ccc(-c3ccc4c(c3)OCCO4)cc2)c2ccccc2n1` it is “inactive”. The entry for `O=S(=O)(Nc1nccs1)c1ccc(NCc2cccc(O)c2)cc1` is “inactive”; for `O=C(Nc1ccc(-c2nc3ccccc3[nH]2)cc1)Nc1ccc2c(c1)CCCO2` it is “inactive”. The same measure for `CCOC(=O)c1nn(-c2ccccc2)c(=O)c2c(N)scc12`: “inactive”. For `O=S(=O)(Nc1nc(-c2ccccc2C(F)(F)F)nc2ccccc12)c1ccc(Br)cc1`, the Potency result is “inactive”. Take `O=C(Nc1cncc(-c2cccc3ccccc23)c1)c1cccs1`: the Potency entry was “inactive”. The entry for `COc1ccc(-c2csc(N3CCC(C(N)=O)CC3)n2)cc1OC` is “inactive”; for `COc1ccc(C2=Nn3c(nnc3-c3ccc(OC)c(OC)c3)SC2)c(OC)c1` it is “inactive”. The same measure for `Cc1cc(C)nc(NC(=S)N2CCN(c3ccc(F)cc3F)CC2)c1`: “inactive”; for `COc1nccc(-c2nc(Nc3ccc(F)c(F)c3)c3ccccc3n2)c1OC`: “inactive”. The entry for `OCC#CCSc1nnc(-c2cccc3ccccc23)o1` is “inactive”; for `O=C1NC(=O)/C(=C/c2cccn2-c2ccc(P(O)O)cc2)N1` it is “inactive”; for `O=C1CCc2cc(S(=O)(=O)Nc3ccccc3F)ccc2N1` it is “inactive”. Regarding `Cc1cc(C)nc(NC(=S)N2CCN(c3nnc(C(F)(F)F)s3)CC2)c1`, the Potency entry is “inactive”.

`O=C1Nc2ccccc2/C1=C\c1ccc(C(=O)O)cc1`: the Potency result was “inactive”. The same measure for `COc1cccc(C)c1NC(=O)C(OC(=O)CNC(=O)c1ccccc1)c1ccccc1` (stereo not given): “inactive”; for `O=C(COc1ccc(F)cc1)NCCc1nc2ccccc2[nH]1`: “inactive”; for `COc1cccc(CNc2ccc([S+](=O)([O-])Nc3cc4ccccc4s3)cc2)c1O`: “inactive”. The entry for `S=C(Nc1cc(Cl)ccn1)N1CCN(c2cccc(Cl)c2Cl)CC1` is “inactive”; for `CC(=O)Nc1sc2c(c1-c1ccc3c(c1)OCCCO3)CCNC2` it is “inactive”.

For the origin of these results see PubChem BioAssay (NCATS).
